The structures appear in SMILES notation.

The nature of this experiment: small-molecule microarray binders of probe aCHRDL2, primary screen, biochemical, biotinylated probe, 635/667 nm fluorescence (AID 1100). As to conditions: higher = more signal.
Take `C=CC[C@@]1(C(=O)OC)N=C(c2ccc(OCCCO)cc2)O[C@@H]1c1ccccc1CN=[N+]=[N-]`: the composite z-score is 0.892.

For the molecule `[N-]=[N+]=Nc1ccccc1[C@H]1OC(c2ccc(OCCCO)cc2)=N[C@@]1(CCS(=O)(=O)c1ccccc1)C(=O)N1CCOCC1`, the composite z-score came to 1.46.

In the case of `C=CCN1C(=O)[C@@]2(O[C@@H](CCO)[C@H]([Si](C)(C)c3ccc(OC)cc3)[C@H]2C)c2cc(N3C(=O)COc4ccccc43)ccc21`, the composite z-score was -0.0458.

Turning to `CCCC[C@H]1OB(O)C[C@H]2C1=C(COc1ccccc1)C[C@H]1C(=O)N(Cc3ccccc3)C(=O)[C@H]12`, the composite z-score was -0.283.

Molecule `C#C[C@H](O[Si](C#CCCCCCC)(C(C)C)C(C)C)c1ccccc1` returned a composite z-score of -0.132.

With `C=CCNC(=O)[C@H]1[C@@H]2C(=O)O[C@@H](c3ccccc3)[C@@H](c3ccccc3)N2[C@@H](c2ccc(O)cc2)[C@]12C(=O)Nc1ccc(C#Cc3ccc(OC)cc3)cc12`, the composite z-score came out at 0.536.

Take `[N-]=[N+]=NCc1ccccc1C[C@@]1(C(=O)NCc2ccccc2)N=C(c2ccc(OCCCO)cc2)O[C@@H]1c1ccccc1CN=[N+]=[N-]`: the composite z-score turned out to be 1.06.

As for `C[N+](C)(C)CCCC[C@@H]1NC(=O)[C@H]2C[C@@H](C(=O)O)[C@@H](c3cccc(OCCO)c3)N2C1=O`, the composite z-score worked out at 1.38.

`C=CCN1Cc2ccccc2C[C@@]2(COC(c3ccc(OCCCO)cc3)=N2)C1=O` showed a composite z-score of 1.15.

Molecule `[N-]=[N+]=NCc1ccccc1C[C@]1(C(N)=O)N=C(c2ccc(OCCCO)cc2)O[C@H]1c1ccccc1N=[N+]=[N-]` came in with a composite z-score of 1.16.

`CC(C)N1C(=O)c2ccccc2[C@](C)(C(=O)NCCCN(C)C)[C@@H]1c1ccc(CO)cc1` gave a composite z-score of 0.665.

In turn, `COCCOC(=O)N1C(=O)[C@@]2(c3ccccc31)[C@H](C(=O)N1CCCCCCC1)[C@H]1C(=O)O[C@H](c3ccccc3)[C@H](c3ccccc3)N1[C@@H]2c1ccccc1OCCO` returned a composite z-score of 1.66.

`C=C(COC)C(=O)CC[C@@H](OC(=O)c1ccccc1-c1ccccc1C(=O)O)c1ccc(CO)o1` displayed a composite z-score of -0.69.

For the molecule `COCCn1c(C(=O)N2CCCC2)cc2c1C[C@H]1CN(C(=O)c3ccccc3)[C@@](Cc3ccc(OC)cc3)(C(=O)OC)[C@@H]21`, the composite z-score came out at 1.44.

The molecule `COc1ccc([Si](C)(C)[C@H]2[C@H](CC(=O)N3CCC[C@H]3CO)O[C@@]3(C(=O)N(c4ccccc4)c4ccccc43)[C@@H]2C)cc1` yielded a composite z-score of -0.28.

`C=CCC(OC(C)=O)[C@@H]1[C@@H](N(Cc2cc3ccccc3o2)C(=O)c2ccc(-c3ccccc3)cc2)c2cc(OCCCO)ccc2N1C(=O)Cc1ccc2ccccc2c1` (stereo partly drawn): the composite z-score worked out at 0.351.

Molecule `C/C=C/[C@H](CCn1cc([C@H](O)c2ccccc2)nn1)[Si](C)(C)c1ccc(OC)cc1` yielded a composite z-score of 0.503.

`CCCC[C@@H]1C[C@H]1[C@@H](NC(=O)c1ccccc1)c1ccccc1` yielded a composite z-score of 0.781.

As to `O=C1OCCC=C[C@H]2OC34C=CCN(c5ccc6ccccc6c5)C(=O)[C@H]3N(CCCCCCO)C(=O)[C@@H]4C12` (stereo partly drawn), the composite z-score is 0.187.

On to `COc1ccc([Si](C)(C)[C@H]2[C@H](CC(=O)N(CCO)Cc3ccccc3)O[C@@]3(C(=O)N(Cc4cccc(N5C(=O)c6cccc7cccc5c67)c4)c4ccccc43)[C@@H]2C)cc1`, for which the composite z-score worked out at 0.0901.

In the case of `C=CCC(OC(C)=O)[C@@H]1[C@@H](N(Cc2cc3ccccc3o2)C(=O)c2cccc3ccccc23)c2cc(OCCCO)ccc2N1C(=O)Cc1ccc(OC)cc1` (stereo partly drawn), the composite z-score was 0.0527.

Molecule `COC(=O)[C@@]1(Cc2ccc(OC)cc2)[C@H]2c3cc(C(=O)N4CCCC4)n(CCc4ccccn4)c3C[C@H]2CN1C(=O)c1ccccc1` showed a composite z-score of 0.95.

For the molecule `C=CCN1C(=O)[C@]2(Cc3ccccc31)N=C(c1ccc(OCCCO)cc1)O[C@@H]2c1ccccc1`, the composite z-score came out at 0.922.

For `CCCC[C@H]1OB(O)C[C@H]2C1=C(C)Cn1c(=O)n(-c3ccccc3)c(=O)n12`, the composite z-score is -0.67.

As to `CCN(CC)c1ccc(N2CC=CC34O[C@@H]5C=CCOC(=O)[C@@H]5[C@H]3C(=O)N(CCCCCO)[C@@H]4C2=O)cc1` (stereo partly drawn), the composite z-score was determined as 0.682.

The molecule `C#C[C@H]1Oc2ccccc2S(=O)(=O)N2CCC[C@@H]12` gave a composite z-score of -0.0688.

On to `O=C1C[C@@](C(=O)O)(c2ccc([N+](=O)[O-])cc2)[C@@H](c2ccc(CO)cc2I)N1CC12CC3CC(CC(C3)C1)C2`, for which the composite z-score turned out to be 1.13.

In turn, `CCOC(=O)N1C(c2ccc(OCCCO)cc2)=NC(C(=O)OC)N1C(=O)OCC` (stereo not drawn) gave a composite z-score of 0.0258.

(Values after PubChem BioAssay.)
